# Laboratory results published in PubChem BioAssay (Tox21).
# Results filed as inconclusive are left out. Where a call stands in place of a potency, no number is given. Active and inactive are the calls of the source. The call rests on the fitted dose curve; in most records, active means well fitted inhibition curve with a large enough effect in the repeat runs; inconclusive means weak or mixed curves; inactive means flat fitted curve, though single readings scatter.
# Molecular target: Voltage-gated inwardly rectifying potassium channel KCNH2 (Homo sapiens) (UniProt Q12809)
# Sequence (Q12809 whole entry, looked up): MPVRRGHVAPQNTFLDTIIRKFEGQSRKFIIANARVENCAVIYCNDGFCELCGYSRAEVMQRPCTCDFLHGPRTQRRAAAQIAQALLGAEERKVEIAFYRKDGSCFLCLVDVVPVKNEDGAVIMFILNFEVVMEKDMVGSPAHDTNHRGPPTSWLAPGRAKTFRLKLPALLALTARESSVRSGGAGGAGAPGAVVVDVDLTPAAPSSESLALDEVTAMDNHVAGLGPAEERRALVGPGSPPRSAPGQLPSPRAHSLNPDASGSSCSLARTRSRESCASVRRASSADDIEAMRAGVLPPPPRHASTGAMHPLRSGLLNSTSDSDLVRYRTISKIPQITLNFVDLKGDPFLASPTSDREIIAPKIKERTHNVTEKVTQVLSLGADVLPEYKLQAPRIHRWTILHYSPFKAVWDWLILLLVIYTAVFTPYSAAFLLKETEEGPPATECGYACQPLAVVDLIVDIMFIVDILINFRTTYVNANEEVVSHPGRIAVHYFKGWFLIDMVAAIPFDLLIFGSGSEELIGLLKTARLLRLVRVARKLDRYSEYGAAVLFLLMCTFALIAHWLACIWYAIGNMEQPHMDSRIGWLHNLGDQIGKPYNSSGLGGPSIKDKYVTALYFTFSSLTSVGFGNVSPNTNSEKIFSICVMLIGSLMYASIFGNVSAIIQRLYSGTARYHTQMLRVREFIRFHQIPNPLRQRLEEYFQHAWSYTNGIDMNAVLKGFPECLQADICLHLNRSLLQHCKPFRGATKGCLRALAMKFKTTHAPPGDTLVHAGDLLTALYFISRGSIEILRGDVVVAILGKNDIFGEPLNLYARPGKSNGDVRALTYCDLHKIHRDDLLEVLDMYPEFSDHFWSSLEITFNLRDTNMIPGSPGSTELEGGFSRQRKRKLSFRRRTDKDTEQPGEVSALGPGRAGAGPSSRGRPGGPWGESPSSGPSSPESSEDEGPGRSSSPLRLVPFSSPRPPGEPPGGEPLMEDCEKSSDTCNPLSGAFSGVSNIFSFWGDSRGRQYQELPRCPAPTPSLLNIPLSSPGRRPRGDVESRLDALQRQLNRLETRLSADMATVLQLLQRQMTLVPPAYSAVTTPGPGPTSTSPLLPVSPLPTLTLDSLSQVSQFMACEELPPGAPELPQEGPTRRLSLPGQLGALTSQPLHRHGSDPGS
# Experiment: Human Ether-a-go-go-Related Gene (hERG) channel small molecule antagonists: fluorescence cell-based qHTS assay (AID 1671200); further: nearly all actives have a fitted effect of over 50% in size
# Settings: hERG-U2OS cells, FluxOR thallium flux fluorescence; series mostly up to 76.8 µM
# Summary of the method: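 Fluorescence at 540 nm emission (480 nm excitation) was recorded kinetically for 2 min at 1-second intervals once the thallium-containing stimulus reached cells previously loaded with FluxOR II dye.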
# Potency means the concentration at half of the fitted maximal effect.
SMILES,Potency,"activity change, negative = inhibition"
CCC1=C[C@@H]2CN(C1)Cc1c([nH]c3ccccc13)[C@@](C(=O)OC)(c1cc3c(cc1OC)N(C)[C@H]1[C@@](O)(C(=O)OC)[C@H](OC(C)=O)[C@]4(CC)C=CCN5CC[C@]31[C@@H]54)C2,6.74 µM (active),–
CCN1/C(=C/C=C/c2sc3ccccc3[n+]2CC)Sc2ccccc21,–,-25.3% [at 15.8 µM] (inactive)
Cc1ccc(O)c(C(C)(C)C)c1,inactive,–
O=C1CCCCCN1SSN1CCCCCC1=O,inactive,–
C[n+]1cc2c3c(ccc2c2ccc4cc5c(cc4c21)OCO5)OCO3,–,-0.0312% [at 15.8 µM] (inactive)
CCc1cc(Cc2cc(CC)c(N)c(CC)c2)cc(CC)c1N,inactive,–
O=C(O)c1cc(O)c2c(c1)C(=O)c1cccc(O)c1C2=O,inactive,–
CCCCCCCCCCCC(=O)NCCCN(C)C,13.8 µM (active),–
O=[N+]([O-])c1cc(Cl)c(Cl)c(Cl)c1Cl,inactive,–
C=CC(=O)OCC(CO)(COC(=O)C=C)COC(=O)C=C,inactive,–
CO[Si](CCCNc1ccccc1)(OC)OC,inactive,–
CCc1oc2ccccc2c1C(=O)c1cc(Br)c(O)c(Br)c1,10.7 µM (active),–
O=C(OC[C@H]1O[C@@H](OC(=O)c2cc(O)c(O)c(OC(=O)c3cc(O)c(O)c(O)c3)c2)[C@H](OC(=O)c2cc(O)c(O)c(OC(=O)c3cc(O)c(O)c(O)c3)c2)[C@@H](OC(=O)c2cc(O)c(O)c(OC(=O)c3cc(O)c(O)c(O)c3)c2)[C@@H]1OC(=O)c1cc(O)c(O)c(OC(=O)c2cc(O)c(O)c(O)c2)c1)c1cc(O)c(O)c(OC(=O)c2cc(O)c(O)c(O)c2)c1,–,1.88% [at 15.8 µM] (inactive)
S=c1[nH]c2ccccc2s1,inactive,–
Cc1nc(-c2ccc3c(c2)CCN(CCC2CCC(NC(=O)/C=C/c4ccc(F)cc4)CC2)CC3)no1 (stereo unspecified),0.873 µM (active),–
CC[C@@]1(O)C(=O)OCc2c1cc1n(c2=O)Cc2c-1nc1ccccc1c2/C=N/OC(C)(C)C,inactive,–
O=C(O)c1c(Cl)cccc1Cl,inactive,–
CCCCCCCCCCCCCCCC(=O)OC[C@H](O)[C@H]1OC(=O)C(O)=C1O,inactive,–
CC(C)c1ccc2c(c1)CC[C@H]1[C@](C)(CN)CCC[C@]21C,13.8 µM (active),–
CCC(C)(C)C1CCCCC1OC(C)=O (stereo unspecified),inactive,–
CCCCCCCCNC(C)C(O)c1ccc(SC(C)C)cc1 (stereo unspecified),0.268 µM (active),–
O=C(OCC1CO1)C1CCCCC1C(=O)OCC1CO1 (stereo unspecified),inactive,–
CCCCCCCC(=O)[O-].CCCCCCCC(=O)[O-].[Zn+2],inactive,–
CSc1ccc2c(c1)C(N1CCN(C)CC1)Cc1ccccc1S2 (stereo unspecified),1.07 µM (active),–
CC(C)(C)C(=O)OCOC(=O)C1N2C(=O)CC2S(=O)(=O)C1(C)C (stereo unspecified),inactive,–
Clc1ccc2cc3ccccc3cc2c1,inactive,–
